This is an account of results in PubChem BioAssay (NCATS).

Records with an inconclusive call do not appear. A call without a number means that no potency is given here. Active and inactive are the calls of the source. The call rests on the fitted dose curve; in most records, active means well fitted inhibition curve with a large enough effect; inconclusive means small, poorly fitted or top-dose-only effect; inactive means flat fitted curve, though single readings scatter.
Potency means the concentration at half of the fitted maximal effect.

One assay relates to CP262. The assay is described as follows: qHTS profiling for inhibitors of Plasmodium falciparum proliferation (AID 504749). Further: nearly all actives have a fitted effect of over 60% in size. The conditions noted are these: P. falciparum in erythrocytes, SYBR Green DNA, 72 h; series mostly up to 12.8 µM. Put shortly:
(§1)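 SYBR Green fluorescence (ex 485 nm, em 535 nm) reports parasite DNA after 72 h compound exposure of infected red cells at 0.3% parasitemia, 2.5% hematocrit; signal normalized to 0.29 uM artemisinin and vehicle wells.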
In general terms: In qHTS, concentration-response curves come from the screen itself.
Take `CCO[C@H]1O[C@@H]([C@H](COCc2ccccc2)OCc2ccccc2)[C@@H](OCc2ccccc2)[C@H]1O`: the Potency entry was “inactive”.
For the compound `COc1cc(N[C@@H](C)CCCN)c2ncccc2c1`, the Potency was 1280 nM (active).
The same measure, in the same setting: to `C=Cc1c(C)c2cc3nc(cc4[nH]c(cc5nc(cc1[nH]2)C(C)=C5CCC(=O)O)c(CCC(=O)OC)c4C)[C@@]1(C)C3=CC=C(C(=O)OC)[C@H]1C(=O)OC` (tested in a mixture with another compound) belongs “inactive”.
Still for that read-out and setting: then `O=C(OC[C@@H](O)CO)c1ccccc1Nc1ccnc2cc(Cl)ccc12`, with “inactive”.
Same read-out and setting: to `CO[C@]1(NC(=O)[C@H](C(=O)O)c2ccc(O)cc2)C(=O)N2C(C(=O)O)=C(CSc3nnnn3C)CO[C@H]21` belongs “inactive”; to `COc1ccc2c(c1)N(C[C@@H](C)CN(C)C)c1ccccc1S2`, “inactive”.
For `CCC(=O)[C@@]1(C)[C@H](C)C[C@@H]2[C@@H]3CCC4=CC(=O)C=C[C@@]4(C)[C@H]3[C@H](O)C[C@]21C`, the Potency entry was “inactive”.
As for `CCC(C)(C)C(=O)O[C@@H]1C[C@H](C)C=C2C=C[C@H](C)[C@@H](CC[C@H]3C[C@@H](O)CC(=O)O3)[C@H]21`, the Potency result was “inactive”.
Still for that read-out and setting: then `CCN(CC)[C@@H](C)CN1c2ccccc2Sc2ccccc21`, with “inactive”.
Still for that read-out and setting: to `COC(=O)[C@@H]1[C@@H]2C[C@H]3c4[nH]c5cc(OC)ccc5c4CCN3C[C@@H]2C[C@H](OC(=O)/C=C\c2cc(OC)c(OC)c(OC)c2)[C@H]1OC` belongs “inactive”; to `CC=C(/C(=C/C)c1ccc(O)cc1)c1ccc(O)cc1`, “inactive”.
Take `CC1(C)S[C@@H]2[C@H](NC(=O)[C@@H](N)c3ccccc3)C(=O)N2[C@H]1C(=O)O[C@H]1OC(=O)c2ccccc21`: the Potency result was “inactive”.

Another assay concerns CP265. The assay is described as above. The settings on record: P. falciparum in erythrocytes, SYBR Green DNA, 72 h; series mostly up to 12.8 µM. Summed up:
as §1
For the compound `CCO[C@H]1O[C@@H]([C@H](COCc2ccccc2)OCc2ccccc2)[C@@H](OCc2ccccc2)[C@H]1O`, the Potency entry was “inactive”.
The same measure, in the same setting: to `COc1cc(N[C@@H](C)CCCN)c2ncccc2c1` belongs 2000 nM (active); to `C=Cc1c(C)c2cc3nc(cc4[nH]c(cc5nc(cc1[nH]2)C(C)=C5CCC(=O)O)c(CCC(=O)OC)c4C)[C@@]1(C)C3=CC=C(C(=O)OC)[C@H]1C(=O)OC` (tested in a mixture with another compound), 10000 nM (active).
Still for that read-out and setting: then `O=C(OC[C@@H](O)CO)c1ccccc1Nc1ccnc2cc(Cl)ccc12`, with “inactive”.
Still for that read-out and setting: to `CO[C@]1(NC(=O)[C@H](C(=O)O)c2ccc(O)cc2)C(=O)N2C(C(=O)O)=C(CSc3nnnn3C)CO[C@H]21` belongs “inactive”.
For `COc1ccc2c(c1)N(C[C@@H](C)CN(C)C)c1ccccc1S2`, the Potency result is “inactive”.
On the same count and under the same terms, to `CCC(=O)[C@@]1(C)[C@H](C)C[C@@H]2[C@@H]3CCC4=CC(=O)C=C[C@@]4(C)[C@H]3[C@H](O)C[C@]21C` belongs “inactive”; to `CCC(C)(C)C(=O)O[C@@H]1C[C@H](C)C=C2C=C[C@H](C)[C@@H](CC[C@H]3C[C@@H](O)CC(=O)O3)[C@H]21`, “inactive”.
Same read-out and setting: to `CC=C(/C(=C/C)c1ccc(O)cc1)c1ccc(O)cc1` belongs “inactive”.
Same read-out and setting: then `CC1(C)S[C@@H]2[C@H](NC(=O)[C@@H](N)c3ccccc3)C(=O)N2[C@H]1C(=O)O[C@H]1OC(=O)c2ccccc21`, with “inactive”.

In the next assay the test system is CP266. The description is as above. The conditions noted are these: P. falciparum in erythrocytes, SYBR Green DNA, 72 h; series mostly up to 12.8 µM. Summed up: as §1
Regarding `C=Cc1c(C)c2cc3nc(cc4[nH]c(cc5nc(cc1[nH]2)C(C)=C5CCC(=O)O)c(CCC(=O)OC)c4C)[C@@]1(C)C3=CC=C(C(=O)OC)[C@H]1C(=O)OC` (tested in a mixture with another compound), the Potency result was “inactive”.
As for `O=C(OC[C@@H](O)CO)c1ccccc1Nc1ccnc2cc(Cl)ccc12`, the Potency entry was “inactive”.
Regarding `CO[C@]1(NC(=O)[C@H](C(=O)O)c2ccc(O)cc2)C(=O)N2C(C(=O)O)=C(CSc3nnnn3C)CO[C@H]21`, the Potency result was “inactive”.
On the same count and under the same terms, to `CCC(=O)[C@@]1(C)[C@H](C)C[C@@H]2[C@@H]3CCC4=CC(=O)C=C[C@@]4(C)[C@H]3[C@H](O)C[C@]21C` belongs “inactive”; to `CCC(C)(C)C(=O)O[C@@H]1C[C@H](C)C=C2C=C[C@H](C)[C@@H](CC[C@H]3C[C@@H](O)CC(=O)O3)[C@H]21`, “inactive”; to `CCN(CC)[C@@H](C)CN1c2ccccc2Sc2ccccc21`, “inactive”.
Take `COC(=O)[C@@H]1[C@@H]2C[C@H]3c4[nH]c5cc(OC)ccc5c4CCN3C[C@@H]2C[C@H](OC(=O)/C=C\c2cc(OC)c(OC)c(OC)c2)[C@H]1OC`: the Potency result is “inactive”.
With `CC=C(/C(=C/C)c1ccc(O)cc1)c1ccc(O)cc1`, the Potency entry is “inactive”.
The same measure, in the same setting: then `CC1(C)S[C@@H]2[C@H](NC(=O)[C@@H](N)c3ccccc3)C(=O)N2[C@H]1C(=O)O[C@H]1OC(=O)c2ccccc21`, with “inactive”.

In the next assay the test system is CP268. The assay is described as above. The settings on record: P. falciparum in erythrocytes, SYBR Green DNA, 72 h; series mostly up to 12.8 µM. Put shortly:
as §1
Turning to `CCO[C@H]1O[C@@H]([C@H](COCc2ccccc2)OCc2ccccc2)[C@@H](OCc2ccccc2)[C@H]1O`, the Potency entry is “inactive”.
On the same count and under the same terms, then `COc1cc(N[C@@H](C)CCCN)c2ncccc2c1`, with 1610 nM (active); and `O=C(OC[C@@H](O)CO)c1ccccc1Nc1ccnc2cc(Cl)ccc12`, with “inactive”.
For `CO[C@]1(NC(=O)[C@H](C(=O)O)c2ccc(O)cc2)C(=O)N2C(C(=O)O)=C(CSc3nnnn3C)CO[C@H]21`, the Potency result is “inactive”.
The same measure, in the same setting: to `COc1ccc2c(c1)N(C[C@@H](C)CN(C)C)c1ccccc1S2` belongs “inactive”; to `CCC(=O)[C@@]1(C)[C@H](C)C[C@@H]2[C@@H]3CCC4=CC(=O)C=C[C@@]4(C)[C@H]3[C@H](O)C[C@]21C`, “inactive”.
For the compound `CCC(C)(C)C(=O)O[C@@H]1C[C@H](C)C=C2C=C[C@H](C)[C@@H](CC[C@H]3C[C@@H](O)CC(=O)O3)[C@H]21`, the Potency entry is “inactive”.
On to `CC=C(/C(=C/C)c1ccc(O)cc1)c1ccc(O)cc1`, for which the Potency entry is “inactive”.
`CC1(C)S[C@@H]2[C@H](NC(=O)[C@@H](N)c3ccccc3)C(=O)N2[C@H]1C(=O)O[C@H]1OC(=O)c2ccccc21`: the Potency result is “inactive”.
